Most compounds without a hit are left out; they make up all but 2.1% or so of the library.
Glioma ERSR ind – qHTS for Inducers of the Endoplasmic Reticulum Stress Response (ERSR) in Human Glioma: qHTS | U87-MG GRP78 promoter luciferase reporter, 16 h | Potency, µM, hits mostly activators | 420,000 compounds, 0.02% hits; further: series mostly up to about 76 µM; nearly all actives have a fitted effect of over 35% in size
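Stably transfected U87-MG glioma cells carrying a GRP78-based luciferase sensor; 16 h compound incubation. Luminescence end-point read 10 min after Bright-Glo addition at room temperature.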
Nrf2 ARE act – qHTS of Nrf2 Activators. 410,000 compounds, 0.31% hits. AREc32 ARE-luciferase reporter (MCF7-derived line), luminescence, 24 h. AID 624171, 2012. Potency, µM (highest dose often 46.1 µM), most hits filed as activators; further: nearly all actives have a fitted effect of over 65% in size
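Reporter line AREc32 (ARE-Fluc), seeded overnight in OPTI-MEM with 5% FBS; compound pin-transferred, 24 hr at 37 deg C, 5% CO2; luminescent read-out.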
TSG101-PTAP inh – qHTS Assay for Iinhibitors of HIV-1 Budding by Blocking the Interaction of PTAP/TSG101. Tumor susceptibility gene 101 protein (Homo sapiens), Q99816. Fluorescence polarization, FITC-PTAP peptide / Tsg101 binding. Potency, µM (series often up to 115 µM), hits mostly inhibitors. 340,000 tested, under 10 active. AID 493005, 2010; active means well fitted inhibition curve with a large enough effect in the main read-out, with a control signal flat, not every such curve was filed as active; inconclusive means small, poorly fitted or top-dose-only effect, or effect the other way, or a change in a side signal; inactive means no such curve, though single readings can be large or run the other way
Target sequence (Q99816 whole entry, looked up): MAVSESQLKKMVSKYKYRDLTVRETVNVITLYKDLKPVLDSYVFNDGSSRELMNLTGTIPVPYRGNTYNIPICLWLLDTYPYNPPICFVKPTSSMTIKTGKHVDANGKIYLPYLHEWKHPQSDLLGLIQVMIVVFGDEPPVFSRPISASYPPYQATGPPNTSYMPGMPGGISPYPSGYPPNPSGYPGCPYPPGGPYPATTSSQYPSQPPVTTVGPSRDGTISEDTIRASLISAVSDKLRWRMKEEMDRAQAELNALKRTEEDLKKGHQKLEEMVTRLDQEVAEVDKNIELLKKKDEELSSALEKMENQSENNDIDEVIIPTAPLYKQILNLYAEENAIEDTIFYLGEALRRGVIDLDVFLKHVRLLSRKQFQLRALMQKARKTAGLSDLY
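Compounds were pin-transferred onto Tsg101 binding domain (10 uM final) in HEPES pH 7.5 buffer, then FITC-PTAP peptide was added at 50 nM final. After 20 min at RT, polarization reported peptide displacement across a qHTS concentration series.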
miR-21 act – qHTS Assay for Modulators of miRNAs and/orActivators of miR-21. HeLa miR-21 FLuc reporter, luciferase, 48 h. AID 2288, 2010. 340,000 tested, under 10 active. Potency, µM (doses to about 38.3 µM), hits mostly activators;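 further: miR-21 action dims this reporter so a rising signal means less miR-21 action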
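HeLa cells stably expressing CMV-driven firefly luciferase with a downstream miR-21 binding sequence, endogenously expressing miR-21, were treated with titrations (up to about 40uM final) for 48 hours at 37 degree Celsius. Luciferase luminescence was read after lysis.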
Nrf2 block – Nrf2 qHTS screen for inhibitors; A549 ARE-Fluc reporter, luciferase luminescence, 18-24 h; Potency, µM (series often up to 46 µM), usual class: inhibitors; 360,000 compounds, 2.1% hits; AID 504444, 2011; further: nearly all actives have a fitted effect of over 60% in size
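A549 ARE_Fluc cells, 5000/well, 5% FBS OPTI-MEM; compounds in dose-response, 18-24 h at 37 °C/5% CO2; CellTiter-Fluor viability read (Ex 405/Em 525), then BugLite luciferase luminescence = Nrf2 activity.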
A549 tox – Nrf2 qHTS screen for inhibitors: counterscreen for cytotoxicity | 390,000 compounds, 0.16% hits | Potency, µM (highest dose often 46 µM), hits mostly inhibitors | AID 504648, 2011 | A549 ARE-Fluc cells, CellTiter-Fluor viability, 18-24 h
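A549 ARE_Fluc cells in 5% FBS OPTI-MEM were exposed to compounds in concentration-response for 18-24 h at 37 deg C. Viability was read by CellTiter-Fluor fluorescence (Ex 405/Em 525) after 30 min, before the luciferase read.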
Each line names hits and unclear results; the compound was inactive in the other large screens. Unless noted, the call rests on the fitted dose curve; in most records, active means well fitted curve in the direction sought with a large enough effect; inconclusive means small, poorly fitted or top-dose-only effect, or another doubt; inactive means no such curve, though single readings can be large; an effect the other way counts as inactive or inconclusive.

O=[N+]([O-])c1ccc(/C=N/Nc2nc(N3CCCC3)nc(N3CCCC3)n2)o1	Nrf2 block 23µM, A549 tox inconclusive
COC(=O)c1ccc(Oc2cc(C)nc(NCc3ccccc3)n2)cc1	none
O=C(Cn1cnnn1)N[C@@H]1C(=O)N2C(C(=O)O)=C(CSc3nncs3)CS[C@H]12	none (no result: Nrf2 ARE act, TSG101-PTAP inh, miR-21 act, Nrf2 block, A549 tox)
Fc1ccc(Nc2nc(N/N=C/c3ccco3)nc(N3CCCCC3)n2)cc1	Nrf2 block 18µM
COc1ccccc1C(=O)NCCn1cc(SCC(=O)Nc2ccccc2F)c2ccccc21	miR-21 act inconclusive, Nrf2 block 23µM (no result: TSG101-PTAP inh)
CCOC(=O)N1CCC(NC(=O)CSCc2nc(-c3cccc(OC)c3)oc2C)CC1	Nrf2 block 18µM
COc1cccc(-c2nc(CS(=O)(=O)CC(=O)NC3CCCC3)c(C)o2)c1	Nrf2 block 21µM
Brc1ccc(-c2c[n+]3c(n2-c2ccccc2)SCC3)cc1	Nrf2 block inconclusive
CCS(=O)(=O)N1CCN(c2ncnc3sc(C)c(C)c23)CC1	none
COc1ccccc1-n1c(-c2ccccc2)c[nH]c1=S	none
Cc1sc2ncnc(N3CCN(c4ncccn4)CC3)c2c1C	Nrf2 block 15µM
Cc1cc2c(s1)c1cnn(Cc3ccccc3)c(=O)c1n2C	Nrf2 block inconclusive (no result: Glioma ERSR ind, Nrf2 ARE act, TSG101-PTAP inh, miR-21 act)
Cc1ccc(-c2nc(CSCC(=O)N3CCN(c4ccccn4)CC3)c(C)o2)cc1	Nrf2 block 16µM
COc1ccc(C(C(=O)NC2CCCCC2)N(C(=O)Cc2c[nH]c3ccccc23)c2ccccc2C)cc1OC (stereo not given)	Nrf2 block inconclusive, A549 tox inconclusive
CC(/C=C/C(=O)c1ccc(C)cc1)=C\c1ccccc1	Nrf2 ARE act 11µM
C=CCNc1nc(N)c([N+](=O)[O-])c(Nc2ccccc2OC)n1	Nrf2 block 21µM
CC(=O)NC(c1ccco1)c1ccc2cccnc2c1O (stereo not given)	miR-21 act inconclusive, Nrf2 block 16µM
COc1ccc(Cl)cc1NC(=O)CSc1cn(CC(=O)N2CCCCCC2)c2ccccc12	Nrf2 block 26µM (no result: TSG101-PTAP inh)
COc1cc(C(=O)N2CCN(c3ncnc4sc(C)c(C)c34)CC2)cc(OC)c1OC	Nrf2 block 10µM, A549 tox inconclusive
CC(=O)NC(c1ccc(Cl)cc1)c1ccc2cccnc2c1O (stereo not given)	Nrf2 block inconclusive (no result: miR-21 act)
CCn1c(C)nc([N+](=O)[O-])c1Sc1ccc(F)cc1	Nrf2 ARE act inconclusive, Nrf2 block inconclusive
c1cncc(OC2CCN(Cc3ccc4c(c3)CN(Cc3ccc5c(c3)OCCO5)CCO4)CC2)c1	none (no result: Nrf2 ARE act, TSG101-PTAP inh, miR-21 act, Nrf2 block, A549 tox)
Cc1ccc(C(=O)/C=C\C(=O)c2ccc(C)cc2)cc1	Nrf2 block inconclusive
Cc1ccc[n+](Cc2ccc([N+](=O)[O-])cc2)c1	Nrf2 block inconclusive
C(=C\c1ccccn1)/c1ccncc1	none
O=C(C[n+]1cccc(Cl)c1)c1ccc(O)c(O)c1	none (no result: Nrf2 ARE act, TSG101-PTAP inh, miR-21 act, Nrf2 block, A549 tox)
COc1ccc(Cl)cc1NC(=O)CSC1=NN2CCCC(=O)N=C2S1	Nrf2 block 23µM
CC(C)C(=O)NC(c1ccc(Cl)cc1Cl)c1ccc2cccnc2c1O (stereo not given)	Nrf2 block 13µM, A549 tox inconclusive
Cc1ccccc1NC(=O)CSc1cn(CC(=O)N2CCCC2)c2ccccc12	none (no result: TSG101-PTAP inh, Nrf2 block)
COc1cccc(NC(=O)COc2ccc(C(=S)N3CCN(C)CC3)cc2OC)c1	Nrf2 block 13µM
COc1ccc(C(C(=O)NC2CCCCC2)N(Cc2cccs2)C(=O)Cc2c[nH]c3ccccc23)cc1OC (stereo not given)	Nrf2 block 23µM, A549 tox inconclusive
Cc1ccc(N(C(=O)Cc2c[nH]c3ccccc23)C(C(=O)NC2CCCCC2)c2ccco2)cc1 (stereo not given)	miR-21 act inconclusive, Nrf2 block 18µM, A549 tox inconclusive

Screening data: PubChem BioAssay, National Center for Advancing Translational Sciences (NCATS)
